High-throughput results (PubChem)
HIF-2a block = blocks HIF-2a reporter activity; 786-0 RCC cells HIF-2a reporter, luciferase luminescence, overnight; inhibition, % at 18.8 µM; 360,000 tested, 0.72% active;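 active = inhibition of the luminescence signal of 40% or more relative to plate controls, in a single-dose primary screen at 18.75 µM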
LMP1 NFkB inh = reduces LMP1-driven NF-kappaB luciferase signal. LMP1-induced NF-kappaB luciferase reporter cells, luminescence. inhibition, % at 12.5 µM. 350,000 tested, 0.69% active. AID 504558; in the data active = inhibition above about 41%; inconclusive = no clear call, values can overlap the other calls
CF NFkB inh = blocks PAF-induced NF-kB reporter in cystic fibrosis cells | 360,000 tested, 0.86% active | inhibition, % at 5 µM | AID 588850 | KKLEB NF-kB-GFP reporter, GFP fluorescence overnight;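 active = at least 50% inhibition at 5 µM, scaled per plate between neutral and stimulator controls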;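 note: PAF is a Pseudomonas aeruginosa culture filtrate used as stimulus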
Shn3 inh set2 = inhibitors of Schnurri-3 3'UTR reporter in osteoblasts | Clone20 osteoblast Shn3 3'UTR firefly luciferase, 24 h | inhibition, % at 12.5 µM | 360,000 tested, 0.52% active | AID 588674;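 active = mean inhibition of at least 75% with every replicate also reaching 75%; inconclusive = mean inhibition at least 75% but some replicate below; inactive = mean inhibition below 75%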
Peg3 promoter = reduces Peg3 promoter-driven luciferase expression in HeLa; HeLa PEG-Prom luciferase reporter, luminescence, overnight; inhibition, % at 20 µM; 360,000 tested, 1.7% active; AID 588405;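 active = inhibition of at least 50% at 20 µM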
KKLEB tox = counter-screen for CF NF-kB inhibitors: cytotoxicity; KKLEB CF airway cells viability, ATPlite luminescence, overnight; active compounds read low; cells stimulated with P. aeruginosa culture filtrate; activity change (cytotoxicity), % at 5 µM; 360,000 tested, 0.36% active;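 active = corrected activity change at or below -50% at 5 µM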
Of the large screens only hits and unclear results are named; the others gave an inactive call; ! = not confirmed by another sample. This is a sample that favours compounds with a hit; in the whole collection about 2.9% have one here.

COc1ccc(Cl)cc1C(=O)CSc1nnnn1C1CCCC1	none
C(=N\NCc1ccccc1)/c1ccc2ncccc2c1	none (no result: LMP1 NFkB inh)
CN(C)S(=O)(=O)c1cccc(NC(=S)Nc2cccc3cnccc23)c1	CF NFkB inh 73
C=C1C(=O)O[C@H]2[C@H]1[C@@H](O)CC(=C)[C@@H]1CC(=O)[C@@H](C)[C@H]21	CF NFkB inh 85
O=C(N=Nc1c(O)[nH]c2ccc(Br)cc12)c1cc(-c2cccc3ccccc23)n[nH]1	Peg3 promoter 55
COc1cc(/C=N/NC(=O)c2cccc([N+](=O)[O-])c2)ccc1OC(=O)c1ccco1	none
O=C(O)c1ccc(N/N=C/c2ccncc2)cc1	none
COc1ccc(CNCCC(c2ccc(F)cc2)c2ccc(OC(C)C)cc2)cc1OC (centres undefined)	Peg3 promoter 110 (no result: Shn3 inh set2)
COc1ccccc1C(=O)Nc1ccnn1C1CCN(Cc2cnc(N(C)C)s2)CC1	none
CCCCCN(C(=O)CCC(=O)OCC(=O)N1CCCCC1C)c1c(N)n(CCCC)c(=O)[nH]c1=O (centres undefined)	none
C=CCn1c(O)c(N=NC(=S)Nc2ccccc2F)c2ccccc21	LMP1 NFkB inh 60.2
COCCNC(=O)CSc1nc2ccccc2c(=O)n1CCC(=O)N1CCN(c2ccccc2)CC1	none
Cc1ccc(NS(=O)(=O)c2cc(-c3n[nH]c(=O)c4ccccc34)ccc2C)cc1	Peg3 promoter 62
O=C(Nc1ccc(F)c(F)c1)C1CCCCC1	LMP1 NFkB inh 49
C=CCOc1ccc(/C=C/C(=O)OCC(=O)N(C)C2CCS(=O)(=O)C2)cc1 (centres undefined)	none
O=C(N/N=C/c1ccccn1)c1[nH]c2ccc([N+](=O)[O-])cc2c1-c1ccccc1	Peg3 promoter 54.6
COc1cc(C(=O)NC(=S)Nc2cccc(-c3cc4ccccc4oc3=O)c2)cc(OC)c1OC	none
N#Cc1ccc(C(=O)OCCCc2cc3ccccc3c(=O)o2)cc1	none
Clc1ccccc1CSc1nnc([C@@H]2CCCN2)o1	none
CC1(C)CC(N=Cc2c(O)n(Cc3ccc4c(c3)OCO4)c(=O)c3ccccc23)CC(C)(C)N1	Peg3 promoter 82
Cc1ccc(CCNC(=O)c2cc(-c3ccncc3)nc3ccc(S(=O)(=O)N4CCOCC4)cc23)cc1	none
Fc1ccccc1COc1ccc(Br)cc1CNCc1ccncc1	Peg3 promoter 56
O=C(CSc1ccc(Cl)cc1)Nc1cccc(-c2nc3ccccc3[nH]2)c1	Peg3 promoter 51
COc1ccccc1-c1nc2c(c(SCC(=O)N3CCCCC3)n1)Cc1c(CO)cnc(C)c1O2	none
CC1(C)CC2CC(C)(CN2C(=O)c2ccc([N+](=O)[O-])cc2[N+](=O)[O-])C1 (centres undefined)	none
CCc1nc(Nc2ccc3c(c2)OCCO3)c2oc3ccccc3c2n1	Peg3 promoter 69.2
COc1ccc(/C=C2\SC(=S)N(CCC(=O)NCCCn3ccnc3)C2=O)cc1	HIF-2a block 40
Cc1ccc(S(=O)(=O)Nc2cccc3ncccc23)cc1	none
Nc1nc(Cl)cc(N2CCC(c3cc(-c4ccc(Cl)cc4)n[nH]3)CC2)n1	Shn3 inh set2 81
Cc1cc2oc(=O)cc(CN3CCN(c4ccc(Cl)c(Cl)c4)CC3)c2cc1Cl	none (no result: LMP1 NFkB inh)
O=C(c1ccc(NS(=O)(=O)/C=C/c2ccccc2)cc1)N1CCCCC1	CF NFkB inh 56, KKLEB tox -69
Cc1ccsc1-c1nc(C(N)=O)c2[nH]c(=O)n(-c3ccc(Cl)cc3)c2n1	Peg3 promoter 76
Cc1cccc(C(=O)Nc2cc(NC(=O)c3cccs3)ccc2C)c1	none
COc1ccc(-n2sc3ccccc3c2=O)cc1	CF NFkB inh 63
O=C1CN(S(=O)(=O)c2cc(Br)ccc2Br)CCN1	none
CC(=O)Nc1cccc(NC(=O)CSc2ncc(C(=O)Nc3ccccc3)c(=O)n2C)c1	Peg3 promoter 105
Cc1[nH]c2ccccc2c1C(=O)CCl	CF NFkB inh 63.6, Peg3 promoter 93.4
O=C(/C=C/c1ccc(S(=O)(=O)N2CCOCC2)cc1)N1CCN(c2ccccc2)CC1	Peg3 promoter 66.3
CCOc1ccc(C2Nc3ccc4ccccc4c3-c3c2c(=O)oc2ccccc32)cc1 (centres undefined)	none
CN(C)S(=O)(=O)c1cccc(NC(=O)CN2C(=O)NC3(CCc4ccccc4C3)C2=O)c1 (centres undefined)	none
CC(C)C[C@H]1CNC(=S)N1CC1CCN(CC2CCC(C(C)(C)C)CC2)CC1 (some centres undefined)	Shn3 inh set2 93.1
Cn1c(=O)c(/C=C/c2ccccc2)nc2ccccc21	none
O=C(N/N=C/c1ccc2ncccc2c1)c1cc(-c2cccs2)nc2ccccc12	none
CC(C)c1ccc(/C=C2\SC(=S)N(CCC(=O)NCCCn3ccnc3)C2=O)cc1	none
C=CCn1c(O)c(N=NC(=S)Nc2ccccc2F)c2cc(S(=O)(=O)N3CCOCC3)ccc21	LMP1 NFkB inh 51.9, Shn3 inh set2 inconclusive
O=[N+]([O-])c1cc(-c2nc(-c3ccncc3)no2)ccc1Cl	Peg3 promoter 105
O=C(CCC(=O)NNC(=O)Nc1cccc(Cl)c1)NCc1ccccc1	LMP1 NFkB inh 42
Cc1ccc(C(=O)CCS(=O)(=O)c2ccc(F)cc2)cc1	Peg3 promoter 60
CCCc1nn2c(=O)c(C(c3cccc(Cl)c3)c3c(O)nc4sc(CCC)nn4c3=O)c(O)nc2s1	none
O=S(=O)(c1ccc(Cl)cc1)n1ccc2cccnc21	Shn3 inh set2 98
O=C(CCc1cccc(Cl)c1)NC1CCCN(Cc2ccccc2F)C1 (centres undefined)	none
Cc1c(CCC(=O)NCCCC(=O)O)c(=O)oc2cc3oc4c(c3cc12)CCCC4	HIF-2a block 72
O=C(CN1CC(=O)Oc2ccccc21)OCC(=O)c1ccccc1	CF NFkB inh 50, Peg3 promoter 59, KKLEB tox -59
CN(Cc1ccccc1)C(=O)[C@@H]1CCCN1C(=O)[C@@H]1CCCN1C(=O)c1ccc(Cl)cc1	none (no result: LMP1 NFkB inh, CF NFkB inh, Shn3 inh set2, Peg3 promoter, KKLEB tox)
CC(C)c1ccc2c(c1)CC[C@H]1[C@](C)(CN)CCC[C@]21C	Peg3 promoter 90!
CC(=NNC(=S)N1CC2CCC(CC2)C1)c1cccc(C)n1	LMP1 NFkB inh 79, Shn3 inh set2 81
CCOC(=O)C1=C(COC(=O)CCNS(=O)(=O)c2ccc(NC(C)=O)cc2)NC(=O)NC1C (centres undefined)	none
COC(=O)c1ccc(C2=NOC(C)(c3nnc(Cc4ccccc4)o3)C2)cc1 (centres undefined)	none
CC(C)c1ccccc1NC(=O)Nc1nc(C(N)Cc2ccc(C(F)(F)F)cc2)cs1 (centres undefined)	Shn3 inh set2 98, Peg3 promoter 108 (no result: LMP1 NFkB inh)
COc1ccc(Oc2nc3c(c(=O)n(C)c(=O)n3C)n2C)cc1	none
Nc1nc2ccc(OC(F)(F)F)cc2s1	KKLEB tox -56
CC(=O)Oc1ccc(/C=C2/SC(=S)N(Cc3ccccc3)C2=O)cc1	none
CCOC(=O)/C(=N/Nc1ccc(Br)cc1)N1CC(C)OC(C)C1 (centres undefined)	none
OC1(c2ccc3c(c2)OCO3)CCN(Cc2ccc(F)cc2)CC1	none
Cc1ccc2oc(C(=O)NCC3CCOCC3)c(C)c2c1	none
O=c1cc(CN2CCN(c3ccccc3F)CC2)c2cc(O)c(-c3ccccc3)cc2o1	none
